A selection: hits, their analogues and other compounds. The true share with any hit is near 3.4%.
Mito fusion yeast: qHTS Assay for Small Molecule Inhibitors of Mitochondrial Division or Activators of Mitochondrial Fusion | S. cerevisiae fusion-defective mutant growth rescue, CellTiterGlo 48 h | Potency, µM (series often up to 46.1 µM), most hits filed as activators | hit rate 0.23% among 320,000 | AID 485298, 2010; note: nearly all actives have a fitted effect of over 45% in size
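Luminescent cell viability in 1536-well qHTS format served as the measure of rescued growth in ts fusion-mutant S. cerevisiae cultured on non-fermentable YPEG for 48 hours at 37C.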
PLK1 PBD block: qHTS for Inhibitors of PLK1-PDB (polo-like kinase 1 - polo-box domain): Primary Screen; Serine/threonine-protein kinase PLK1 (Homo sapiens), P53350; Plk1 PBD binding of FITC phosphopeptide, fluorescence polarization; Potency, µM, most hits filed as inhibitors; hit rate 2.8% among 360,000; note: series mostly up to about 57 µM; nearly all actives have a fitted effect of over 65% in size
KAT2A inh: qHTS Assay for Inhibitors of GCN5L2; Potency, µM (highest dose often 58.9 µM), usual class: inhibitors; Histone acetyltransferase KAT2A (Homo sapiens), Q92830; GCN5L2 HAT assay, ThioGlo1 CoA-SH fluorescence; AID 504327, 2011; hit rate 0.21% among 390,000
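Preincubate 20nM GCN5L2 with compound 15 min, RT → add 50uM ThioGlo1 + 75uM H3(1-25) + 70uM acetyl-CoA → read fluorescence 0 and 20 min. Primary qHTS; fluorescent artifacts likely.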
PKM2 act: qHTS Assay for Activators of Human Muscle isoform 2 Pyruvate Kinase. AID 1631, 2009. purified PKM2, Kinase-Glo ATP luminescence, activation; response scale: 0% is enzyme alone, no compound. Potency, µM (series often up to 57.5 µM), most hits filed as activators. hit rate 0.34% among 260,000; note: nearly all actives have a fitted effect of over 55% in size
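hPK-M2, >95% pure; 0.1 mM ADP / 0.5 mM PEP final; imidazole pH7.2 buffer w/ 7 mM MgCl2, 50 mM KCl; 1 h RT; Kinase-Glo lum. Intermediate enzyme activity for dual inhibitor/activator qHTS.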
VDR inh: Inhibitors of the vitamin D receptor (VDR): qHTS. Vitamin D3 receptor (Homo sapiens), P11473. VDR-SRC2-3 peptide fluorescence polarization, 2 h. Potency, µM, hits mostly inhibitors. hit rate 0.93% among 400,000. AID 504847, 2011
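Signal is fluorescence polarization, reporting how far test compounds block the interaction of VDR with the SRC2-3 coregulator peptide after a 2 h room-temperature incubation.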
GLS inh: qHTS for Inhibitors of Glutaminase (GLS) | Potency, µM (highest dose often 45.5 µM), usual class: inhibitors | hit rate 0.21% among 410,000 | AID 624170, 2012 | GLS enzymatic activity, qHTS titration | Glutaminase kidney isoform, mitochondrial (Homo sapiens), O94925
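Human kidney-isoform GLS in 45 mM KH2PO4 pH 8.2, 0.02% Tween-20, with compound, started with 1mM L-Glutamine (added stock). Glutamate oxidase/HRP/Amplex red coupled fluorescence read at start and after 30 min at RT.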
VDR confirm: qHTS for Inhibitors of the vitamin D receptor (VDR): Hit Validation in Primary Screen | AID 602199, 2012 | hit rate 89% among 840 | shares compounds with VDR inh | VDR-coactivator inhibition assay, qHTS confirmation | Potency, µM, most hits filed as inhibitors
VDR FP: qHTS for Inhibitors of the vitamin D receptor (VDR): Hit Validation using a Fluorescein Assay. VDR-coactivator binding, fluorescein fluorescence polarization. shares compounds with VDR inh. Potency, µM (highest dose often 57.1 µM), most hits filed as inhibitors. hit rate 48% among 840. AID 602200, 2012
VDR bla reporter: qHTS for Inhibitors of the vitamin D receptor (VDR): Hit Validation using a Beta-Lactamase Assay; AID 602202, 2012; hit rate 23% among 840; Potency, µM (top dose mostly 46.1 µM), hits mostly inhibitors; VDR beta-lactamase reporter cells, FRET ratio; cells co-treated with VDR agonist LG190178; shares compounds with VDR inh
VDR cytotox: qHTS for Inhibitors of the vitamin D receptor (VDR): Hit Validation using a Cytotoxicity Assay; shares compounds with VDR inh; cytotoxicity counter-screen, cell viability, qHTS; Potency, µM (highest dose often 48.3 µM), actives largely listed as cytotoxic; hit rate 18% among 840; AID 602204, 2012; note: nearly all actives have a fitted effect of over 75% in size
GLS hit conf: qHTS for Inhibitors of Glutaminase (GLS): Hit Confirmation; shares compounds with GLS inh; 35 tested, under 10 active; Potency, µM (doses to about 46.1 µM), most hits filed as inhibitors; biochemical glutaminase enzyme inhibition assay; AID 624261, 2012; calls by dose curve
GLS HRP counter: qHTS for Inhibitors of Glutaminase (GLS): Hit Confirmation in HRP Counterscreen; shares compounds with GLS inh; activity change, negative = inhibition, % at 46.1 µM; HRP/glutamate oxidase coupled Amplex Red fluorescence counterscreen; 35 tested, under 10 active
HEK293 tox: qHTS for Inhibitors of Glutaminase (GLS): Hit Confirmation using Cytotoxicity | shares compounds with GLS inh | HEK-293 viability, CellTiter-Glo luminescence, 24 h | activity change, negative = cytotoxicity, % at 46.1 µM | 35 tested, under 10 active | AID 624264, 2012
TbPYK confirm: qHTS of Trypanosoma Brucei Inhibitors: Confirmatory Assay for Cherry-picked Compounds; shares compounds with PLK1 PBD block; recombinant TbPYK, Kinase-Glo ATP luminescence; Potency, µM (series often up to 76.9 µM), hits mostly inhibitors; hit rate 67% among 890; note: nearly all actives have a fitted effect of over 70% in size
TbPYK ADP-Glo: qHTS of Trypanosoma Brucei Inhibitors: Orthogonal Assay for Cherry-picked Compounds; recombinant TbPYK, ADP-Glo luminescence, 60 min; shares compounds with PLK1 PBD block; hit rate 62% among 890; Potency, µM (highest dose often 76.9 µM), usual class: inhibitors; note: nearly all actives have a fitted effect of over 75% in size
A number is an active result; - = inactive; ? = inconclusive; . = no result given; [ ] = another dose, or the depositor's remark. Unless noted, calls come from the whole dose curve; as a rule, active = well fitted curve in the direction sought with a large enough effect; inconclusive = small, poorly fitted or top-dose-only effect, or another doubt; inactive = no such curve, though single readings can be large; an effect the other way counts as inactive or inconclusive.

SMILES	Mito fusion yeast	PLK1 PBD block	KAT2A inh	PKM2 act	VDR inh	GLS inh	GLS hit conf	GLS HRP counter	HEK293 tox	others
Cc1ccc(S(=O)(=O)N(C)C[C@H]2OCCCC[C@@H](C)Oc3ccc(N(C)C)cc3C(=O)N([C@H](C)CO)C[C@@H]2C)cc1	.	-	.	.	.	-	.	.	.	TbPYK confirm=7.08µM;TbPYK ADP-Glo=7.94µM
COc1ccccc1N(C)S(=O)(=O)c1ccc(C(=O)OCC(=O)N(C)c2ccccc2)cc1	-	-	-	-	-	7.08µM	-	-	-
O=C(O)c1ccccc1NS(=O)(=O)c1cccc(NS(=O)(=O)c2cc(Br)ccc2Br)c1	.	?	-	.	-	?	?	-	-
CCN(CC)S(=O)(=O)c1ccc(NS(=O)(=O)c2cccc(C)c2)cc1	-	-	-	-	-	?	-	-	-
CCOCCCNC(=O)c1cc2c(s1)-c1ccccc1SC2	-	27µM	-	.	?	-	.	.	.	TbPYK confirm=10µM;TbPYK ADP-Glo=13µM
CC1(OC(=O)C2CCCC2)C(=O)C=C2C=C(c3ccsc3)N(CCc3c[nH]c4ccccc34)C=C2C1=O (stereo not given)	-	-	-	-[11.5 µM]	?	-	.	.	.	VDR confirm=?;VDR FP=?;VDR bla reporter=-;VDR cytotox=-
COC(=O)C(Cc1ccccc1)OS(N)(=O)=O (stereo not given)	-	-	-	-	-	-	.	.	.
CCN1CCN(C(=S)c2ccc(Cl)cc2)CC1	-	2.1µM	-	-	35µM	?	.	.	.	VDR confirm=9.5;VDR FP=?;VDR bla reporter=-;VDR cytotox=-;TbPYK confirm=0.25µM;TbPYK ADP-Glo=1.6µM
CCc1ccc(CN2CCCC(C(=O)Nc3ccc(-c4cscn4)cc3)C2)o1 (stereo not given)	-	-	-	.	-	-	.	.	.
O=C1C=C(c2ccccc2)C(=O)N1Nc1ccccc1	-	8.4µM	-	-	?	?	.	.	.	VDR confirm=5.6;VDR FP=7.9µM;VDR bla reporter=21µM;VDR cytotox=?;TbPYK confirm=16µM;TbPYK ADP-Glo=25µM
